The text below walks through data of article PMC9911399, “Two distinct binding modes provide the RNA-binding protein RbFox with extraordinary sequence specificity”.

The chains are these.
T1: RBFOX1 RRM (Homo sapiens, UniProt Q9NWB1 109-208)
T1 sequence: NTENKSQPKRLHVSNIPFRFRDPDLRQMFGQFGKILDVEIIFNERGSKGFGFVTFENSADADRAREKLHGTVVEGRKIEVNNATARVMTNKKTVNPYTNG

B1: UCAGCGA (DNA:RNA)
RNA: GGGAGACCGGAAUUCAGAUUGUCCUCAGCGAUUAAAUCCCGUCGUAGCCACCA
DNA 1: CAATCTGAATTCCGGTCTCCC
DNA 2: TGGTGGCTACGACGGGATT
B2: ACCACAA (DNA:RNA)
RNA: B1 RNA with U25A, A27C, G28A, G30A
DNA 1: CAATCTGAATTCCGGTCTCCC
DNA 2: TGGTGGCTACGACGGGATT
B3: GUCGAGG (DNA:RNA)
RNA: B1 RNA with U25G, C26U, A27C, C29A, A31G
DNA 1: CAATCTGAATTCCGGTCTCCC
DNA 2: TGGTGGCTACGACGGGATT
B4: GACCCGU (DNA:RNA)
RNA: B1 RNA with U25G, C26A, A27C, G28C, A31U
DNA 1: CAATCTGAATTCCGGTCTCCC
DNA 2: TGGTGGCTACGACGGGATT
B5: AGAUGGC (DNA:RNA)
RNA: B1 RNA with U25A, C26G, G28U, C29G, A31C
DNA 1: CAATCTGAATTCCGGTCTCCC
DNA 2: TGGTGGCTACGACGGGATT
B6: CGCUGGA (DNA:RNA)
RNA: B1 RNA with U25C, C26G, A27C, G28U, C29G
DNA 1: CAATCTGAATTCCGGTCTCCC
DNA 2: TGGTGGCTACGACGGGATT
B7: GCUAUGG (DNA:RNA)
RNA: B1 RNA with U25G, A27U, G28A, C29U, A31G
DNA 1: CAATCTGAATTCCGGTCTCCC
DNA 2: TGGTGGCTACGACGGGATT
B8: CACCGAC (DNA:RNA)
RNA: GGGAGACCGGAAUUCAGAUUGUCCCACCGACUUAAAUCCCGUCGUAGCCACCA
DNA 1: CAATCTGAATTCCGGTCTCCC
DNA 2: TGGTGGCTACGACGGGATT
B9: GGAAGCG (DNA:RNA)
RNA: B8 RNA with C25G, A26G, C27A, C28A, A30C, C31G
DNA 1: CAATCTGAATTCCGGTCTCCC
DNA 2: TGGTGGCTACGACGGGATT
B10: CUCUACU (DNA:RNA)
RNA: B8 RNA with A26U, C28U, G29A, A30C, C31U
DNA 1: CAATCTGAATTCCGGTCTCCC
DNA 2: TGGTGGCTACGACGGGATT
B11: GUCAUUG (DNA:RNA)
RNA: B8 RNA with C25G, A26U, C28A, G29U, A30U, C31G
DNA 1: CAATCTGAATTCCGGTCTCCC
DNA 2: TGGTGGCTACGACGGGATT
B12: UGAUUCG (DNA:RNA)
RNA: B1 RNA with C26G, G28U, C29U, G30C, A31G
DNA 1: CAATCTGAATTCCGGTCTCCC
DNA 2: TGGTGGCTACGACGGGATT
B13: GUCCUGA (DNA:RNA)
RNA: B8 RNA with C25G, A26U, G29U, A30G, C31A
DNA 1: CAATCTGAATTCCGGTCTCCC
DNA 2: TGGTGGCTACGACGGGATT
B14: UGCUGGC (DNA:RNA)
RNA: B8 RNA with C25U, A26G, C28U, A30G
DNA 1: CAATCTGAATTCCGGTCTCCC
DNA 2: TGGTGGCTACGACGGGATT
B15: CGGCUGA (DNA:RNA)
RNA: B8 RNA with A26G, C27G, G29U, A30G, C31A
DNA 1: CAATCTGAATTCCGGTCTCCC
DNA 2: TGGTGGCTACGACGGGATT
B16: UGGCUGC (DNA:RNA)
RNA: B8 RNA with C25U, A26G, C27G, G29U, A30G
DNA 1: CAATCTGAATTCCGGTCTCCC
DNA 2: TGGTGGCTACGACGGGATT
B17: CGGCUGC (DNA:RNA)
RNA: B8 RNA with A26G, C27G, G29U, A30G
DNA 1: CAATCTGAATTCCGGTCTCCC
DNA 2: TGGTGGCTACGACGGGATT
B18: UGAUGGC (DNA:RNA)
RNA: B1 RNA with C26G, G28U, C29G, A31C
DNA 1: CAATCTGAATTCCGGTCTCCC
DNA 2: TGGTGGCTACGACGGGATT
B19: GUGCUGA (DNA:RNA)
RNA: B1 RNA with U25G, C26U, A27G, G28C, C29U
DNA 1: CAATCTGAATTCCGGTCTCCC
DNA 2: TGGTGGCTACGACGGGATT
B20: UGGCUGA (DNA:RNA)
RNA: B1 RNA with C26G, A27G, G28C, C29U
DNA 1: CAATCTGAATTCCGGTCTCCC
DNA 2: TGGTGGCTACGACGGGATT

Positions count from the first letter of the chain named. Whole data set: some 16,000 sequences, median “ka relative to ugcaugu” near 0.0091, cut for the highest 2% near 0.032. For the sample, the highest values were picked, then their nearest neighbours and some sequences at random.

In this test the target is T1, RBFOX1 RRM. The experiment in a line: EMSA; HiTS-Eq, 1 nM pool, 10 min; buffer printed only for the single-RNA assays: 10 mM Tris pH 7.5, 150 mM NaCl, 3.4 mM EDTA, 0.001% NP-40, 30 C. The settings on record: tags: His6 N-terminal (pET28a); label: 5' 32P. An outline of the steps: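 Purified RbFox RRM, wild type or mutant, was incubated for 10 min in 50 µL with 1 nM of a 5′-radiolabelled RNA pool carrying 7 randomized nucleotides, whose flanks were annealed to DNA oligonucleotides, over a series of increasing protein concentrations. Unbound RNA was resolved on 8% native PAGE, cut out, reverse-transcribed, barcoded by PCR and sequenced on an Illumina HiSeq 2500. Relative association constants were derived from changes in read counts for each RNA species versus the control reaction and normalised to the cognate motif.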
For B1, the binding signal is 0.00561 KA relative to UGCAUGU.

Regarding B2, the binding signal is 0.00102 KA relative to UGCAUGU.

Take B3: the binding signal is 0.0114 KA relative to UGCAUGU.

As for B4, the binding signal is 0.00715 KA relative to UGCAUGU.

Turning to B5, the binding signal is 0.0111 KA relative to UGCAUGU.

B6: the binding signal was 0.00997 KA relative to UGCAUGU.

As for B7, the binding signal is 0.0134 KA relative to UGCAUGU.

On to B8, for which the binding signal is 0.00223 KA relative to UGCAUGU.

With B9, the binding signal is 0.0177 KA relative to UGCAUGU.

With B10, the binding signal is 0.00629 KA relative to UGCAUGU.

As to B11, the binding signal was 0.0126 KA relative to UGCAUGU.

For B12, the binding signal is 0.0228 KA relative to UGCAUGU.

Regarding B13, the binding signal was 0.0213 KA relative to UGCAUGU.

In the case of B14, the binding signal is 0.0238 KA relative to UGCAUGU.

For B15, the binding signal was 0.022 KA relative to UGCAUGU.

B16: the binding signal was 0.0373 KA relative to UGCAUGU.

Turning to B17, the binding signal is 0.018 KA relative to UGCAUGU.

Take B18: the binding signal was 0.0129 KA relative to UGCAUGU.

B19: the binding signal was 0.0323 KA relative to UGCAUGU.

With B20, the binding signal was 0.036 KA relative to UGCAUGU.
